Here are results for 78 compounds from PubChem BioAssay AID504437 (Emory University Molecular Libraries Screening Center, 2011).

Hit rate of the full screen: of about 2,100 compounds, about 940 (45%) were called active. So high a share suggests a set chosen from earlier hits. Not all results are given here. A number with no mark means an inactive call.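 How the source made its calls: active means mean of three repeat readings of reporter signal inhibition above a set limit (cut at about 70% in these data); inactive means the rest.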

The experiment can be described thus: retest of CHOP induction inhibitors, confirmation, cell-based (AID 504437).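 Further: 0% = tunicamycin plus vehicle and 100% = wells lacking tunicamycin.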 Particulars: CHO-CHOP promoter luciferase reporter, tunicamycin-induced, luminescence; at 10 µM; stronger effect = higher value. On the technique in general: Reporter assays use an easily measured gene product as a stand-in for the process of interest.
As to `CCCCc1nc(NCCN)c(C#N)c2c1CSC(C)(C)C2`, the inhibition (in general, the relative decrease from the control value, in per cent) is 82.5% (active). As for `CCOC(=O)C(C)Sc1nc2ccccc2c(=O)n1CC1CCCCC1` (stereo not drawn), the figure is 61.7%. Regarding `O=C(CCl)Nc1ccc(Sc2ccc(NC(=O)CCl)cc2)cc1`, the inhibition was 113% (active). Under `O=C(Nc1nnc(COc2ccccc2)s1)Nc1ccccc1F` stands 1%; under `FC(F)(F)c1cc(C(F)(F)F)c2ccc(N3CCN(c4ccccc4)CC3)nc2n1`, 61.6%; under `CCN(CC)S(=O)(=O)c1ccc2nc(COC(=O)c3n[nH]c4ccccc34)[nH]c2c1`, 66%. On to `C=CCn1c(C)cc(C2=NNC(=NCC)SC2)c1C`, for which the inhibition was 136% (active). With `Clc1ccc(Nc2nc(-c3cccs3)cs2)nc1`, the inhibition was 124% (active). Take `O=[N+]([O-])c1cc(S(=O)(=O)CCCN2CCOCC2)ccc1F`: the inhibition was -45.2%.

Turning to `CCCCCn1c(SCCC(C)C)nc2c1c(=O)[nH]c(=O)n2C`, the inhibition is 97.6% (active). With `CN1C(=O)/C(=C/c2ccc(C(=O)NC3CCCC3)cc2)Oc2ccccc21`, the inhibition is -73.2%. With `CC(C)(C)C1C/C(=C/c2ccco2)C(=O)/C(=C/c2ccco2)C1` (stereo not drawn), the inhibition was 85.1% (active). For the compound `OC(CNCC1CCCO1)Cn1c2ccc(Br)cc2c2cc(Br)ccc21` (stereo not drawn), the inhibition is 81.5% (active).

Take `Fc1ccccc1C(c1nnnn1Cc1ccc2c(c1)OCO2)N1CCN(Cc2ccccc2)CC1` (stereo not drawn): the inhibition was 22.4%.

In the case of `CC(C)(C)c1ccc(Oc2ccc(N)cc2)cc1`, the inhibition was 117% (active). As to `O=C(Cn1cc(C(F)(F)F)ccc1=O)N/N=C/c1ccc(Cl)cc1Cl`, the inhibition was 27.2%. Turning to `Cc1ccc(NC(=O)/C(=C/c2ccc([N+](=O)[O-])cc2)NC(=O)c2ccccc2)cc1`, the inhibition is -5.3%. As for `Cc1cccc(NC(=O)Nc2cccc(Oc3c(F)c(F)c(F)c(F)c3F)c2)c1`, the figure is 69.3%. Take `CCCOc1ccc(Cc2c(Cl)nc(SC)nc2NC)cc1`: the inhibition was 104% (active). As for `CCOc1ccc2nc(Nc3nc4ccc(NC(C)=O)cc4s3)sc2c1`, the figure is 56.5%; as for `Clc1cccc(CN2COc3c(cc(Cl)c4cccnc34)C2)c1`, -62%; as for `CC(C)Cc1cc(C(=O)Nc2cc(Br)ccc2O)no1`, 22.3%.

Take `O=C1C=C(c2ccc(Cl)cc2)C(=O)N1Nc1ccccc1`: the inhibition was -116%.

Take `Cc1nc(SCC(=O)Nc2cc(C)on2)c2c3c(sc2n1)CCCC3`: the inhibition is 80.7% (active).

`C=C(C)C(=O)O[C@H]1C/C(C)=C\C(=O)/C=C(\C)[C@H](O)[C@@H]2OC(=O)C(=C)[C@@H]21`: the inhibition was 43.7%.

For `CC1=C/C(=N\OS(=O)(=O)c2ccccc2)C=CC1=O`, the inhibition is 141% (active). Turning to `COC(=O)/C=C\C(=O)Nc1cccc([N+](=O)[O-])c1`, the inhibition is 101% (active).

For `CSc1nc2sc3c(c2c(=O)[nH]1)CCc1ccccc1-3`, the inhibition is 12.2%. Turning to `O=C(CCl)N(Cc1cccc([N+](=O)[O-])c1)c1cccc(Cl)c1`, the inhibition was 118% (active). Regarding `Cc1ccc(-n2nc(C)c(/C=N/NC(=O)c3cccs3)c2Cl)cc1`, the inhibition was -50.9%. As to `CCCCSc1nc2c(c(=O)n1CC)SC(C)C2` (stereo not drawn), the inhibition was 58.6%. In the case of `O=C(/C=C/c1ccc(F)cc1)Nc1cccc(S(=O)(=O)Nc2cccc(C(F)(F)F)c2)c1`, the inhibition was 7.6%. `CSc1nc(-c2ccccc2)nc(C(Cl)Cl)n1`: the inhibition is 96.2% (active). As to `CC(C)=CCc1c(O)c(CC=C(C)C)c2occ(-c3ccc(O)cc3)c(=O)c2c1O`, the inhibition was 15.8%. `Fc1ccccc1/C=C1\CCCC2=C1Nc1ncnn1C2c1ccccc1F` (stereo not drawn): the inhibition is 6.7%.

Turning to `Cc1ccc(-c2csc(-c3c[nH]c4ccccc34)n2)cc1`, the inhibition was 53.5%. As to `Cc1nnc(SCC(=O)N/N=C/c2cn(-c3ccccc3)nc2-c2ccc(F)cc2)n1-c1ccccc1`, the inhibition is -50.1%. As for `Cc1ccc(NC(=S)NC(NC(=O)Cc2cccc3ccccc23)C(Cl)(Cl)Cl)cc1` (stereo not drawn), the figure is 72.1% (active); as for `O=C(NNc1ccccc1Cl)C(O)(c1cccc(C(F)(F)F)c1)c1cccc(C(F)(F)F)c1`, 54.8%; as for `O=C(CC(NC(=O)c1ccccc1)c1ccccc1)Nc1ccc(F)c(F)c1` (stereo not drawn), 67.4%.

Regarding `C=C(C)COc1ccc(-c2n[nH]c(C)c2-c2ccccc2OC)c(O)c1`, the inhibition is 112% (active). As to `CCSc1nc(C)nc2c1oc1ccccc12`, the inhibition is 19.6%. Under `N#CC(C(=O)c1ccc(S(=O)(=O)N2CCCCCC2)cc1)c1nc2ccccc2[nH]1` (stereo not drawn) stands -6.4%; under `COc1cc(/C=N/NC(=O)Nc2ccccc2)ccc1OCCOc1ccccc1C`, 86.2% (active); under `Oc1ccc(/C=N/N(Cc2ccccc2)c2ccccc2)cc1`, 30.1%. As for `Cc1cc(C(=O)CCl)c(C)n1CC1COc2ccccc2O1` (stereo not drawn), the figure is -124%; as for `COc1cc(C(=O)OC(C)C(=O)NCC2CCCCC2)cc(NC(=O)c2ccco2)c1OC` (stereo not drawn), 93% (active); as for `COc1ccc(COC(=O)c2n[nH]c3ccccc23)cc1F`, 15.5%. With `COc1ccc(-n2c(SCC(=O)Nc3sc4c(c3C#N)CCCC4)nnc2-c2ccc(O)cc2)cc1`, the inhibition is 37.1%. As for `Cc1c(-c2ccccc2)n[nH]c1C(=O)N=Nc1c(O)[nH]c2ccccc12`, the figure is -12.3%.

On to `CCCCCCn1c(CN2CCCC(C)C2)nc2c1c(=O)n(C)c(=O)n2C` (stereo not drawn), for which the inhibition is 97.6% (active). As for `Cc1cc(-c2n[nH]c(=S)n2/N=C/C(Br)=C/c2ccccc2)n[nH]1`, the inhibition is 106% (active). As to `O=C(/C=C/Sc1ncn[nH]1)c1ccc(Cl)cc1`, the inhibition is 98% (active). As for `CCOC(=O)c1cc2cc(-c3c(C(=O)OCC)oc4cc(O)cc(O)c4c3=O)ccc2o1`, the inhibition is 46.1%. On to `CCCc1nc2ccccc2c(C(=O)OCC(=O)c2ccc3c(c2)NC(=O)CO3)c1CC`, for which the inhibition was -11.4%. As for `COc1ccc(NC(=O)/C(C#N)=C\c2cc(OC)c(OCc3ccc(C(=O)O)cc3)cc2Br)cc1`, the inhibition is 17.8%. As for `CS(=O)(=O)N(CC(=O)Nc1ccc(Cl)c(Cl)c1)C1CCCCC1`, the figure is 33.2%; as for `CCOC(=O)c1c(C)[nH]c2c1-c1ccccc1C(=O)C2=O`, 122% (active). As for `CCCCCCC(=O)N(O)C1CC(=O)N(c2ccccc2)C1=O` (stereo not drawn), the inhibition is 16.2%. With `O=C(Nc1ccccc1C(F)(F)F)c1cc(-c2ccc(O)cc2)on1`, the inhibition is 77.8% (active). Under `COc1ccc(/C=C/C(=O)Nc2c(C)nn(C)c2C)cc1COc1ccc(Br)cc1` stands 20.4%. With `NC(N)=N/N=C/c1ccc(OCc2ccc(Cl)cc2Cl)cc1`, the inhibition is -25.2%. As to `Cc1ccc(-n2ncc3c2ncn2nc(-c4ccco4)nc32)c(C)c1`, the inhibition is -1.3%. Under `Oc1cccc(C2c3[nH]c4ccccc4c3CCN2Cc2cnn(-c3ccccc3)c2)c1` (stereo not drawn) stands -4.4%; under `COc1cccc(-c2nnc(NC(=O)c3ccc(S(=O)(=O)N(CC(C)C)CC(C)C)cc3)o2)c1`, 110% (active); under `O=[N+]([O-])c1cccc(-c2nnc3c4ccccc4c4ccccc4n23)c1`, 23.3%. In the case of `CCOC(=O)C1=C(c2ccc(OC)cc2)C(=O)c2ccccc2C1=O`, the inhibition is 110% (active). Regarding `O=C(Nc1ccccc1Cl)/C(Cl)=C(\Cl)S(=O)c1ccccc1` (stereo not drawn), the inhibition was 122% (active). As for `Cc1c(C(=O)Nc2cccc(Cl)c2)cn2c(nc3ccccc32)c1C#N`, the inhibition is 33.5%.

Take `COc1cc(/C=N/O)cc(Br)c1OCc1cccc(Cl)c1`: the inhibition is 138% (active). Take `Cc1cccc(OCc2nnc(SCc3nc4cc(C(F)(F)F)ccc4c(=O)[nH]3)o2)c1`: the inhibition was 114% (active).

For `O=[N+]([O-])c1c(NCCO)cc(Sc2nc3ccccc3s2)c2nonc12`, the inhibition was -6.6%. For the compound `O=C(Nc1cc(N2CCOCC2)ncn1)NC1(C(F)(F)F)Oc2ccc(Cl)cc2O1` (stereo not drawn), the inhibition was 93.7% (active). `OCCCNc1nccc(-c2cc(Nc3cccc(Cl)c3)ncn2)n1`: the inhibition was 121% (active).

In the case of `FC(F)(F)c1cc(-c2ccco2)nc(N2CCOCC2)n1`, the inhibition was 49.6%. Turning to `COc1cc(SC#N)ccc1N=Cc1c(C)[nH]n(-c2ccc(C)cc2)c1=O`, the inhibition was 34%.

As for `NC(=O)COc1ccc(C23CC4CC(CC(C4)C2)C3)cc1`, the inhibition was 7.3%. With `NC(=O)CC(NC(=O)Cc1cccc2ccccc12)c1ccc(NCc2cc(F)ccc2F)c([N+](=O)[O-])c1` (stereo not drawn), the inhibition is 87.6% (active).
